“And” between values parts separate entries of the source, which are not always exact repeats. Identical values can stand only once.
Columns and labels:
Assay in all cases: cell viability relative to vehicle control; higher = less cytotoxic
Conditions in all cases: 10 µM
K562 = system: K562
How it was run: (§1)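 Mutant clones made by CRISPR editing and their isogenic wild-type counterparts, from four leukaemia lines, were exposed to a single 10 µM dose of each library compound for 48 h. The supernatant was then removed and CellTiter-Glo luminescence was read. Viability was reported as percent of the on-plate vehicle control.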

MARIMO = system: MARIMO
How it was run: as §1

MOLM14 = system: MOLM14
How it was run: as §1

OCI-AML2 = system: OCI-AML2
How it was run: as §1

Compound | cell viability (K562; SRSF2 genotype: SRSF2 P95H/wt) | cell viability (K562; SRSF2 genotype: SRSF2 wt/wt) | cell viability (MARIMO; SRSF2 genotype: SRSF2 P95H/wt) | cell viability (MARIMO; SRSF2 genotype: SRSF2 wt/wt) | cell viability (MOLM14; SRSF2 genotype: SRSF2 P95H/wt) | cell viability (MOLM14; SRSF2 genotype: SRSF2 wt/wt) | cell viability (OCI-AML2; SRSF2 genotype: P95H/wt) | cell viability (OCI-AML2; SRSF2 genotype: wt/wt)
Nc1ncnc2c1ncn2C(C=O)OC(C=O)CO (stereo not given) [Adenosine Dialdehyde (ADOX)] | 67.4% and 74.4% | 69.3% | 60.7% | 59.4% | 25.3% | 14.5% | 40.4% | 42.5%
CC1(C)C[C@@H]1C(=O)N/C(=C\CCCCSC[C@H](N)C(=O)O)C(=O)O [Cilastatin] | 104% and 93.4% | 105% | 97% | 100% | 104% | 103% | 102% | 110%
COc1cc(F)c(F)c(Nc2ccc(I)cc2F)c1NS(=O)(=O)C1(C[C@H](O)CO)CC1 [Refametinib (RDEA119, Bay 86-9766)] | 53.8% and 59.1% | 62.1% | 31.8% | 33% | 30.7% | 22.7% | 35.4% | 35.1%
COc1cc2c(cc1O)CC[n+]1cc3c(OC)c(OC)ccc3cc1-2 [Jatrorrhizine] | 91.4% and 98.7% | 95.8% | 107% | 103% | 101% | 99.8% | 105% | 98.2%
C=C1C(=O)[C@]23[C@H](O)[C@H]1CC[C@H]2[C@@]12CO[C@]3(O)[C@@H](O)[C@@H]1C(C)(C)CC[C@@H]2O [Oridonin (Isodonol)] | 26.2% and 29.8% | 24.2% | 37.5% | 30.1% | 9.97% | 3.32% | 17.9% | 13.2%
N#CC(=Cc1ccc(O)c(O)c1)C(=O)NCc1ccccc1 [AG-490 (Tyrphostin B42)] | 101% and 99.8% | 91% | 78.5% | 92.8% | 95.9% | 103% | 90.4% | 93.7%
CC(C)=CCC[C@](C)(O[C@@H]1O[C@H](CO[C@@H]2O[C@@H](CO)[C@H](O)[C@H]2O)[C@@H](O)[C@H](O)[C@H]1O)[C@H]1CC[C@]2(C)[C@@H]1[C@H](O)C[C@@H]1[C@@]3(C)CC[C@H](O[C@@H]4O[C@H](CO)[C@@H](O)[C@H](O)[C@H]4O[C@@H]4O[C@H](CO)[C@@H](O)[C@H](O)[C@H]4O)C(C)(C)[C@@H]3CC[C@]12C [Ginsenoside Rc] | 103% and 101% | 100% | 99.1% | 101% | 110% | 99.2% | 104% | 93.5%
CCCCC(CC)COC(=O)C=Cc1ccc(OC)cc1 (stereo not given) [Octinoxate] | 106% and 102% | 103% | 96.9% | 109% | 99.5% | 108% | 90.2% | 93.4%
COc1cc([C@@H]2Oc3cc([C@H]4Oc5cc(O)cc(O)c5C(=O)[C@@H]4O)ccc3O[C@H]2CO)ccc1O [Silymarin (Silybin B)] | 106% and 94.4% | 95.6% | 99.6% | 108% | 105% | 102% | 106% | 114%
NS(=O)(=O)c1cc2c(cc1Cl)NC(C(Cl)Cl)NS2(=O)=O (stereo not given) [Trichlormethiazide (Achletin)] | 102% and 101% | 102% | 108% | 99.7% | 94.7% | 106% | 112% | 110%
CC1(C)S[C@@H]2[C@H](NC(=O)Cc3ccccc3)C(=O)N2[C@H]1C(=O)O [Penicillin G Sodium] | 100% and 92% | 99.5% | 98.5% | 107% | 96.9% | 103% | 91.9% | 109%
Clc1ccc2c(N3CCN(CCCN4CCN(c5ccnc6cc(Cl)ccc56)CC4)CC3)ccnc2c1 [Piperaquine phosphate] | 99.4% and 95% | 98.2% | 93.8% | 103% | 85.3% | 102% | 92.7% | 88%
O=C[C@H](O)[C@@H](O)[C@H](O[C@H]1O[C@H](CO)[C@@H](O[C@H]2O[C@H](CO)[C@@H](O[C@H]3O[C@H](CO)[C@@H](O[C@H]4O[C@H](CO)[C@@H](O)[C@H](O)[C@H]4O)[C@H](O)[C@H]3O)[C@H](O)[C@H]2O)[C@H](O)[C@H]1O)[C@H](O)CO [Maltopentaose] | 101% | 103% | 97.8% | 105% | 104% | 106% | 109% | 110%
N#CCNC(=O)c1ccc(-c2ccnc(Nc3ccc(N4CCOCC4)cc3)n2)cc1 [Momelotinib (CYT387)] | 81.2% and 85.3% | 86.1% | 26.7% | 42.8% | 15% | 5.08% | 11% | 15.7%
COc1ccc(-c2cc(=O)c3c(OC)c(OC)c(OC)c(OC)c3o2)cc1OC [Nobiletin (Hexamethoxyflavone)] | 94.6% and 90.6% | 92.6% | 79.1% | 82.1% | 83.3% | 81.3% | 74.5% | 81.5%
CCCOC(=O)c1cc(O)c(O)c(O)c1 [Propyl gallate] | 96.2% and 91% | 94.7% | 81.8% | 99.1% | 97.6% | 106% | 98.2% | 97.5%
CC[C@H](Nc1ncnc2[nH]cnc12)c1oc2ccccc2c(=O)c1-c1cccc(F)c1 [Tenalisib (RP6530)] | 101% and 96% | 98.2% | 95.2% | 100% | 82.4% | 84.4% | 84.8% | 87.5%
O=C1C2=C(CCN(Cc3ccccc3)C2)N2CCN=C2N1Cc1ccc(C(F)(F)F)cc1 | 39% and 40.3% | 34% | 43% | 36.9% | 31.1% | 34.1% | 22.3% | 22.3%
C[C@@H](Oc1cc(-c2cnn(C3CCNCC3)c2)cnc1N)c1c(Cl)ccc(F)c1Cl | 1.39% and 1.02% | 1.8% | 23.6% | 16.2% | 0.46% | 0.63% | 0.4% | 1.89%
CC(C)CCCC(C)C1CCC2C3=CC=C4CC(O)CCC4(C)C3CCC21C (stereo not given) [7-Dehydrocholesterol] | 88.5% and 88.6% | 96.5% | 87.6% | 87% | 86.6% | 93.9% | 94.2% | 94.7%
